Source: PubChem (several laboratories)
Sampled rows, rich in hits. Any-hit rate of the full collection: about 3.8%.
PrPC TRFRET: inhibitors of human cell surface prion protein PrPC; inhibition, % at 13.8 µM; TR-FRET read-out; actives 0.43% (n = 370,000); AID 720596; in the data active means inhibition above about 24%
Mtb hypoxia inh: inhibitors of hypoxia-regulated fluorescent reporter in Mycobacterium tuberculosis | M. tuberculosis hypoxia-regulated fluorescent reporter, fluorescence | fluorescence inhibition, % (concentration not given with the values) | actives 0.1% (n = 300,000) | AID 1159583; in the data active means fluorescence inhibition mostly above about 23%, no sharp cut-off; inactive means mostly below about 17%
GDH-TPI counter-1: GDH-TPI coupled enzyme inhibition counter-screen | GDH-TPI coupled enzyme counterscreen, NADH absorbance | inhibition, % at 4.8 µM | actives 1.2% (n = 360,000) | AID 588335; in the data active means inhibition above about 30%
PrP UTR inh: inhibition of PrP 5' UTR reporter expression; inhibition, % (concentration not given with the values); actives 0.35% (n = 340,000); cell-based PrP 5' UTR mRNA reporter, plate reader; in the data active means inhibition above about 52%
Y pestis TopoI: blocks Yersinia pestis topoisomerase I activity; activity, % at 10 µM; Y. pestis Topo-I cleavage product accumulation, plate reader; actives 0.064% (n = 360,000); in the data active means activity above about 50%, passing the limit was not always enough
FBA Mtb inh: inhibits M. tuberculosis FBA enzyme | purified M. tuberculosis FBA, fluorescence read-out | inhibition, % at 1 µM | actives 2.3% (n = 360,000) | AID 588726
Target sequence (P9WQA3 whole entry, looked up): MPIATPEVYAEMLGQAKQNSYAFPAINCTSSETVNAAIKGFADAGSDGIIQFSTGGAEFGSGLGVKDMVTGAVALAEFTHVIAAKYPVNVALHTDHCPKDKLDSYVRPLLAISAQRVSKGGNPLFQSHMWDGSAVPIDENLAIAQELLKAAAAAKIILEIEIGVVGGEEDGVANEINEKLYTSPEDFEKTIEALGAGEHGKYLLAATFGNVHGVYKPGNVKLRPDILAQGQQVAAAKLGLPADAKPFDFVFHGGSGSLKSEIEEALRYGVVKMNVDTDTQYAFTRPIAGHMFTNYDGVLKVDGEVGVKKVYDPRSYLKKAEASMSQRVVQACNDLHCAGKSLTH
Mtb FBA confirm: Mtb FBA inhibition, confirmed | shares compounds with FBA Mtb inh | purified M. tuberculosis FBA, fluorescence read-out | inhibition, % at 1 µM | actives 78% (n = 5,600) | AID 651616
GDH-TPI counter-2: inhibits GDH-TPI coupling enzymes, flagging Mtb FBA hits; shares compounds with FBA Mtb inh; GDH-TPI coupled enzyme counterscreen, fluorescence; inhibition, % at 1 µM; actives 81% (n = 5,600); AID 652141; in the data active means inhibition above about 10%
GDH-TPI dose: counter-screen for M. tuberculosis FBA inhibitors: GDH-TPI dose response | GDH-TPI coupled enzyme assay, fluorescence, artifact counterscreen | actives 79% (n = 170) | AID 652145 | shares compounds with FBA Mtb inh | IC50, µM; call rule not given here
Hits are given with their value; - = inactive; . = no result given; + = active, no number. Unless noted, no stated cut-off is given here; in the data, active means inhibition above about 27%; inactive means the rest.

SMILES	PrPC TRFRET	Mtb hypoxia inh	GDH-TPI counter-1	PrP UTR inh	Y pestis TopoI	FBA Mtb inh	Mtb FBA confirm	GDH-TPI counter-2	others
COc1ccccc1OCc1ccc(C(=O)NN=Cc2ccco2)cc1	.	-	.	.	.	.	.	.
Cc1ccc(/C=C2\CCC3=C2OC(N)=C(C#N)C3c2ccc(C)cc2)cc1 (stereo unspecified)	.	.	-	-	-	-	.	.
CCCN1C(=O)c2ccccc2NC1c1ccc(Cl)cc1 (stereo unspecified)	-	-	-	-	-	60	132	107
COc1ccc(N2CCN(c3oc(-c4ccco4)nc3C#N)CC2)cc1	-	-	-	-	-	-	.	.
O=C1C2C(c3ccc(F)cc3)N3C(=O)N(c4cccc(F)c4)C(=O)[C@@]3(Cc3ccccc3)C2C(=O)N1C1CCCCC1 (stereo partly specified)	.	-	.	.	.	.	.	.
Clc1ccccc1-c1nnc(-c2ccc3c(c2)OCO3)o1	-	-	-	-	-	33	93	63
CCOc1cc(C=NNC(=O)c2ccc(NC(=O)C3CC3)cc2)ccc1O	.	-	.	.	.	.	.	.
Cc1cc(NC(C)c2ccccc2)n2ncc(-c3ccccc3)c2n1 (stereo unspecified)	-	-	-	-	-	33	41	30
CCN(C(=S)Nc1cccc2ccccc12)c1ccccc1	-	.	-	.	-	30	58	43
O=C1NC(c2ccccc2Cl)Nc2ccccc21 (stereo unspecified)	-	-	-	-	-	57	114	100
O=C(O)CCN1C(=O)C2CCCCC2C1=O (stereo unspecified)	-	-	-	-	-	46	+	193
CCc1cc(=O)oc2cc(C)cc(OCC(=O)NCc3ccncc3)c12	-	-	-	-	-	49	161	137
O=C(NN=Cc1ccncc1)c1cccc(NC(=O)c2ccccc2Cl)c1	.	-	.	.	.	.	.	.
COc1ccc(-c2nnc(-c3ccc(C)cc3)o2)cc1	-	-	-	-	-	62	-	-
N=c1oc2ccccc2cc1C(=O)Nc1cccc(F)c1	-	-	-	-	-	-	.	.
CCc1nc(N2CCOCC2)c(C#N)c2c1CCCC2	-	.	-	-	-	38	+	+
CCSC1=NC(=Cc2ccccc2)C(=O)N1	.	-	.	.	.	.	.	.
CSc1ccc(/C=C(\C(=O)O)c2ccc(S(=O)(=O)N3CCCCC3)s2)cc1	-	-	-	-	-	37	-	-
COc1ccc(N2CCN(c3nc4c(C)cccn4c(=O)c3/C=C(\C#N)C(N)=O)CC2)cc1	-	-	-	-	-	32	-	-
Cc1cc(=O)oc2cc(OCC(=O)NCc3cccnc3)ccc12	-	-	-	-	-	-	.	.
O=C(NN=Cc1ccc([N+](=O)[O-])cc1)c1ccc(COc2ccccc2-c2ccccc2)cc1	.	-	.	.	.	.	.	.
CCN=c1scc(C)n1N=Cc1cc(Br)c(O)c(Br)c1	.	-	.	.	.	.	.	.
Cc1cccc2c(C(=O)O)cc(-c3cccnc3)nc12	-	-	-	-	-	-	.	.
COC(=O)C1(C)Nc2ccccc2C(=O)N1c1ccccc1OC (stereo unspecified)	-	.	-	-	-	29	86	56
CN(CC(c1ccccc1)N(CC(Cc1ccccc1)N(CCc1ccccc1)N=O)N=O)N=O (stereo unspecified)	.	-	.	.	.	.	.	.
SMILES	PrPC TRFRET	Mtb hypoxia inh	GDH-TPI counter-1	PrP UTR inh	Y pestis TopoI	FBA Mtb inh	Mtb FBA confirm	GDH-TPI counter-2	others
C=C(C)COc1ccc2c(C)c(CC(=O)OC)c(=O)oc2c1C	.	.	-	-	-	89	76	62
CC(=NOCc1ccccc1C#N)c1cc2ccccc2o1	.	-	.	.	.	.	.	.
Cc1nc(Cn2c3ccc(NC(=S)NC4CCCCC4)cc3c(=O)n2C)cs1	-	.	-	.	-	28	73	49
CCc1nc2sc(C#N)c(N)c2c2c1CCCC2	-	-	-	-	-	49	+	171
Cc1nc(NCCCO)c(C#N)c2c1COC(C)(C)C2	-	-	-	-	-	74	113	86
CCOC1OC(C(=O)NCc2nc3ccccc3[nH]2)=CC(c2csc3ccccc23)C1CCCO (stereo unspecified)	.	-	.	.	.	.	.	.
CCn1cc(C(=O)NCc2ccncc2)c(=O)c2cc(F)c(N3CCN(C(=O)c4ccco4)CC3)cc21	-	-	-	.	-	42	35	22
CN(C)CCNS(=O)(=O)c1ccc2c3c(cccc13)C(=O)N2	-	-	-	-	-	43	-	-
COc1cc(C=NNC(=O)c2c(-c3ccccc3)noc2C)cc(OC)c1OC	.	-	.	.	.	.	.	.
COc1ccc(-c2nc(C#N)c(NCc3ccccc3Cl)o2)cc1OC	-	-	-	-	-	57	114	81
COCc1c(Br)c(C)[nH]c(=O)c1C#N	-	.	-	-	-	32	71	50
CC(=O)Nc1c(-c2ccccc2)nc2ncccn12	-	-	-	-	-	42	40	30
O=c1oc2cccnc2n1CCS(=O)(=O)c1ccc(F)cc1	-	-	-	-	-	39	-	-
CC(=O)Nc1nc2c(F)cccc2s1	-	-	-	-	-	-	.	.
NC(=NOC(=O)CCCc1ccccc1)c1cccc([N+](=O)[O-])c1	.	-	.	.	.	.	.	.
CCn1c(=O)c2cc(C(=O)NCCOC)sc2c2ccccc21	-	-	-	-	-	51	57	43
CC(C)c1cc(=O)oc2c3c4c(cc12)CCCN4CCC3	-	-	-	-	-	39	98	86
O=C(c1cc(-c2ccncc2)nc2ccccc12)N1CCN(S(=O)(=O)C=Cc2ccccc2)CC1	.	-	.	.	.	.	.	.
Cc1nc2oc3c(=O)[nH]cnc3c2c2c1COC(C)(C)C2	-	-	-	-	-	44.0	-	-	GDH-TPI dose=4.75
Cc1cc(C)cc(Cn2c3ccc(NC(=S)NC4CCCCC4)cc3c(=O)n2C)c1	-	.	-	.	-	-	.	.
Cc1ccc(C=NNC(=O)CN2C(=O)CSc3ccccc32)o1	.	-	.	.	.	.	.	.
Clc1ccc(-c2nc3cnccn3c2NC2CCCC2)cc1	.	-	-	-	-	-	.	.
O=C1NC(=O)N(CC2CCCO2)C(=O)/C1=C/c1cccs1 (stereo unspecified)	-	-	-	-	-	-	.	.
